# Screening data (PubChem)
# TR SRC2 fluor cs: counter-screen for TRb-SRC2 inhibitors: fluorescence interference; TRb/SRC2 Texas Red total fluorescence interference; Potency, µM (titrated, usually from 106 µM), without a hit: at the top dose fluorescence change, negative = quenching; hit rate 0.29% among 280,000; active = well fitted curve in either direction with a large enough effect; inconclusive = small, poorly fitted or top-dose-only effect; note: potency is the fitted concentration of half-maximal effect; % is set by controls: 0 for no effect and ±100 for the full control effect
#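 Flags fluorescent or light-absorbing compounds by total fluorescence, S + 2P, at 555 nm excitation and 632 nm emission. Mixture: 20 nM Texas Red SRC2 peptide, 0.6 uM human TRb LBD, 1 uM T3, 5% DMSO; compound exposure 5 h at ambient temperature.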
# Coupling enz: counter-screen for Giardia aldolase inhibitors: coupling enzyme system; AID 2472; hit rate 0.67% among 290,000; activity change, negative = inhibition, % at 58.2 µM, hits read low; coupling enzyme system counterscreen, AmpLite Red fluorescence; in the data active = activity change below about -30%; note: % is set by controls: 0 for no effect and ±100 for the full control effect
#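 Counterscreen lacking aldolase: glyceraldehyde-3-phosphate coupling-enzyme reagent preincubated 10 min at RT with compound (at 57.5 uM final), then substrate/coupling system with AmpLite Red added; fluorescence read at 525/598 nm after 20 min RT.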
# KDM4E inh: blocks human JMJD2E demethylase activity; B2RXH2; JMJD2E catalytic domain, FDH-coupled NADH fluorescence (FDH is formaldehyde dehydrogenase); Potency, µM (top dose mostly 57.1 µM), inactives show top-dose activity change, negative = inhibition, actives largely listed as inhibitors; hit rate 1.6% among 230,000; active = well fitted inhibition curve with a large enough effect, not every such curve was filed as active; inconclusive = small, poorly fitted or top-dose-only effect, or another doubt; inactive = no such curve, though single readings can be large or run the other way;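 note: potency is the fitted concentration of half-maximal effect; 0% = wells with enzyme and -100% = buffer wells without enzyme; nearly all actives have a fitted effect of over 50% in size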
# Target sequence (B2RXH2 1-337 limits assumed): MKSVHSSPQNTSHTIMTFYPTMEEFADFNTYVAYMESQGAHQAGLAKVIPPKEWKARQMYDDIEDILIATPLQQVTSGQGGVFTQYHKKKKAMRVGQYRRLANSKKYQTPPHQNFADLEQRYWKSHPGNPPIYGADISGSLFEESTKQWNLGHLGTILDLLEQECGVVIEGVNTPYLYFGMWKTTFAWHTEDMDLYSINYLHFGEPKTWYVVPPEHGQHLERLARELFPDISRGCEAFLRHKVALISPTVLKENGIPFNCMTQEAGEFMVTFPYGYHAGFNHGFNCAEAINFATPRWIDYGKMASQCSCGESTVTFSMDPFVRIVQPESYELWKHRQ
# HTT aggregate: reduces HttQ103-GFP aggregates in PC12 cells; PC12 HttQ103-GFP aggregates, Acumen cytometry, 40 h; Potency, µM (titrated, usually from 46.1 µM), for inactives: at the highest dose activity change, negative = inhibition, usual class: inhibitors; hit rate 1.1% among 220,000; AID 1688; note: potency is the fitted concentration of half-maximal effect; % is set by controls: 0 for no effect and ±100 for the full control effect; nearly all actives have a fitted effect of over 60% in size
#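 Aggregates are detected as GFP objects 1–25 µm with signal 6 STDEV over background in lysates of induced PC12 cells. These carry Huntingtin exon 1 with 103 glutamines fused to GFP under an ecdysone promoter; compounds titrated.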
# TRb SRC2 PPI: TRbeta-SRC2 interaction inhibition; Potency, µM (titrated, usually from 106 µM), for inactives: at the highest dose activity change, negative = inhibition, actives largely listed as inhibitors; P10828; TRbeta-SRC2 peptide binding, fluorescence polarization; receptor liganded with 1 µM T3; AID 1469; hit rate 0.065% among 280,000;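 note: potency is the fitted concentration of half-maximal effect; plate controls were bound peptide for no effect and peptide without receptor for full effect; nearly all actives have a fitted effect of over 50% in size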
# Target sequence (P10828 whole entry, looked up): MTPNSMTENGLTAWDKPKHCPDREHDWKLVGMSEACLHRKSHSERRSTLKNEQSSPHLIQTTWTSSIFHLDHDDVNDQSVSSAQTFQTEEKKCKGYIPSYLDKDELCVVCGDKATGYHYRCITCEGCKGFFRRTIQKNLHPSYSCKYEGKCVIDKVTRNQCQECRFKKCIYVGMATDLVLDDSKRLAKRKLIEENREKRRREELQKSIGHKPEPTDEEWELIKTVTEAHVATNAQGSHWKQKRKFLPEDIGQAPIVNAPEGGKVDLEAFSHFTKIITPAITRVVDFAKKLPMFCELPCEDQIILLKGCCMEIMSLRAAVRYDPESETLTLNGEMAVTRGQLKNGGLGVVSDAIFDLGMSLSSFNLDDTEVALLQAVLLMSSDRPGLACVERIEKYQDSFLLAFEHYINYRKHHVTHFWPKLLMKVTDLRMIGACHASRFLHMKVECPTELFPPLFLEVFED
#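 Quantitative HTS by FP: 0.6 uM TRb LBD, 20 nM labeled SRC2 20-mer, 1 uM T3, 5% DMSO; 5 hr ambient incubation; % activity per concentration and potencies from concentration series.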
# HTT cytoprotect: Huntington cell model cytoprotection by ATP luminescence; Potency, µM (titrated, usually from 56.4 µM), for inactives: cytoprotection (ATP increase), usual class: activators; hit rate 0.14% among 230,000; AID 1471; PC12 HTT-Q103 induced, cytoprotection, ATP luminescence, 40 h; note: potency is the fitted concentration of half-maximal effect; % of control where 0% means no effect; nearly all actives have a fitted effect of over 45% in size
#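 PC12 cells stably carrying ecdysone-inducible Htt exon 1 (Q103)–GFP were induced with 100 nM tebufenozide (final) alongside library compounds in a dose series. Cytoprotection was scored as retained ATP by ATPlite luminescence.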
# * = called active by the depositor; ? = inconclusive; / = not tested or not shown; [ ] = another dose, or the depositor's remark. Only some compounds are listed: those with a hit (about 2% of all), similar ones and a draw of the others. Unless noted, calls come from the whole dose curve; as a rule, active = well fitted curve in the direction sought with a large enough effect; inconclusive = small, poorly fitted or top-dose-only effect, or another doubt; inactive = no such curve, though single readings can be large; an effect the other way counts as inactive or inconclusive.
SMILES,TR SRC2 fluor cs,Coupling enz,KDM4E inh,HTT aggregate,TRb SRC2 PPI,HTT cytoprotect
Cc1cc(NC(=O)C(C)(C)C)cc(-c2nc3ncccc3o2)c1O,4%,/,/,/,6%,/
O=C(NC1CCCC1)c1cc(Nc2cccc(C(F)(F)F)c2)nc2ccccc12,-10%,/,/,/,-3%,/
S=c1[nH]c2ccc(Cl)cc2s1,3%,10,7.9µM*,12%[9.22 µM],-1%,-18%[10 µM]
O=C(CNC(=O)C1COc2ccccc2O1)N/N=C/c1ccc(O)cc1O (centres undefined),1%,1,28µM*,?,2%,/
N#CCCN(C(=O)CCl)c1cccc(Cl)c1,-7%,2,-2%,18µM*,-2%,-116%
CC(NC(=O)OC(C)(C)C)C(=O)Oc1cc2oc(=O)cc(-c3ccccc3)c2cc1Cl (centres undefined),-7%,14,?,6.3µM*,5%,-27%[10 µM]
CCc1ccc(-n2c(SCc3ccccc3F)nc3[nH]ncc3c2=O)cc1,1%,/,/,/,-7%,/
O=C1C=C(Nc2ccccc2C(=O)O)c2ccccc2C1=O,-6%,-49*,?,-12%[9.22 µM],1%,-1%[10 µM]
CN1CCCC2(CCN(C(=O)c3cccn3C)CC2)C1,/,-1,/,/,/,-2%
Cc1ccc(/C=C2\SC(=S)N(C3CCS(=O)(=O)C3)C2=O)cc1 (centres undefined),0%,2,2%,?,-6%,30%
O=C(/C=C\c1ccc(O)c(O)c1)O[C@H]1C[C@@](O)(C(=O)O)C[C@H](O)[C@@H]1O,/,/,/,/,/,-12%
COc1ccc(C(C)=O)c2c(O)cccc12,2%,-37*,-10%,-17%,3%,-19%
COc1ccc(S(=O)(=O)Cc2ccc(C(=O)NC3CCCCC3)o2)cc1,5.6µM*[quencher],/,/,/,-24%,/
CC(C)Cn1c(N)c(S(=O)(=O)c2cccs2)c2nc3ccccc3nc21,-3%,-31*,?,12%,?,-5%[0.074 µM]
COC(=O)c1cc2oc3ccccc3c2n1Cc1cc(C)ccc1C,22µM*[quencher],/,/,/,-9%,/
N#CC1=C(N)SC(N)=C(C#N)C1c1cccc(O)c1,2%,-32*,?,7%,5%,-21%
Cc1ccc(C2=NC(c3ccc(F)cc3)=Nc3ccc(C)cc3N2)cc1,1%,/,/,/,-1%,/
COc1ccccc1N1CCN(C(c2cc3ccc(C)cc3[nH]c2=O)c2nnnn2C2CCCC2)CC1 (centres undefined),3%,-34*,?,6%,0%,-32%
CC(=O)[C@]1(O)CCC2C3C=C(Cl)C4=CC(=O)C5CC5[C@@]4(C)C3CC[C@]21C (some centres undefined),0%,1,-5%,4%,-7%,-25%
CCN(CCNC(=O)C1CCN(Cc2nc(-c3cccc(Cl)c3)oc2C)CC1)c1ccccc1,0%,2,?,10µM*,-19%,-91%
COc1cc(N=c2ssnc2Cl)cc(OC)c1,-5%,-12,20µM*,10µM*,1%,12%
C=CCOc1ccccc1CNc1cccc(F)c1,-1%,-2,6%,11%,-5%,-17%[10 µM]
Cc1cccc(NC(=O)C2CC(O)CN2C(=O)OCc2ccccc2)c1 (centres undefined),-3%,3,0%,17%,-17%,7%
Oc1ccc2ccccc2c1C=NCc1cn2ccsc2n1,-24%,-35*,?,4%,?,5%[10 µM]
CCCCC1OC23CCCCC2C(C#N)(C(=N)O3)C1(C#N)C#N (centres undefined),4%,-4,?,18%,-6%,5%
SMILES,TR SRC2 fluor cs,Coupling enz,KDM4E inh,HTT aggregate,TRb SRC2 PPI,HTT cytoprotect
CCOC(=O)c1c(NC(=O)C(=O)N/N=C/c2ccccc2O)sc2c1CCCCC2,0%,1,32µM*,?,-20%,-2%[10 µM]
CC(=O)O[C@H]1CC[C@@]2(C)C(=CC[C@@H]3[C@H]4CC[C@@H]([C@H](C)C(=O)O)[C@]4(C)CC[C@H]32)C1,/,/,/,/,/,16%[10 µM]
Cc1ccc(CNC(=O)c2cccc(NC(=O)N3CCSc4ncccc43)c2)cc1,-1%,/,/,/,4%,/
COc1cc(NC(=S)NC2CC2)c(OC)cc1Cl,0%,-1,-6%,20µM*,-2%,-5%[10 µM]
C=CCCCCCCCCC=O,-1%[201 µM],/,/,/,-5%[201 µM],/
Cc1ccc(OCc2nc3ccccc3n2CCOc2ccc(Cl)cc2)cc1,-2%,/,/,/,7%,/
O=C(CNC(=O)c1ccccc1F)N/N=C/c1cc(Br)ccc1OC(=O)/C=C/c1ccco1,-1%,-6,?,10µM*,12%,/
COc1ccc(C(=O)c2ccccc2)c2c(O)ccc(C(=O)c3ccccc3)c12,-2%,0,-2%,3.5µM*,-5%,1%
Cc1cc(=O)n(C2CCS(=O)(=O)C2)[nH]1 (centres undefined),-2%,0,22µM*,-6%[9.22 µM],3%,-5%[10 µM]
CC[C@H](C)[C@H](NC(=O)[C@@H](NC(=O)[C@@H](NC(=O)[C@H](CCC(=O)O)NC(=O)[C@H](CCC(=O)O)NC(=O)[C@H](CCC(=O)O)NC(=O)[C@H](C)NC(=O)[C@@H](N)CC(C)C)C(C)C)C(C)C)C(=O)N[C@@H](CCCNC(=N)N)C(=O)N[C@@H](CO)C(=O)N[C@@H](C)C(=O)N[C@@H](CC(N)=O)C(=O)N[C@@H](Cc1ccccc1)C(=O)N[C@H](C(=O)N[C@@H](CC(=O)O)C(=O)N[C@@H](CC(N)=O)C(=O)O)[C@@H](C)O,-6%,10,/,/,3%,/
CCOc1ccc(S(=O)(=O)Nc2cc(SCC(=O)O)c(O)c3ccccc23)cc1,/,-62*,/,/,/,/
S=C(NCCN1CCOCC1)Nc1cccc2ccccc12,-1%[53 µM],2,?,3.5µM*,-3%[53 µM],-15%[10 µM]
CCN(CC)C(=O)c1oc2ccc(S(=O)(=O)N3CCCCCC3)cc2c1C,1%,-1,5%,10µM*,2%,3%
Cc1ccc(S(=O)(=O)Nc2ccc(O)c(Sc3ncn[nH]3)c2)cc1,-3%,-10,-3%,/,3%,/
Oc1c(N=Nc2ccccn2)ccc2ccccc12,-10%,-8,?,3.2µM*,-2%,-71%
CCn1c(O)c(/C=N/N=C2CCCC2)c2ccc(C3=NNC(=O)CC3)cc21,-4%,1,-5%,5%,4%,0%
C=C(C)C(O)/C=C/c1ccc(Br)cc1 (centres undefined),0%,0,13%,/,-2%,-43%
Cc1cc2ccccc2n1CCNC(=O)c1ccc(S(=O)(=O)N2CCCCC2)cc1,45µM*[fluorescent],-8,-1%,-31%,-24%,-3%[10 µM]
CCc1ccc(C(=O)c2cncc(Br)c2)cc1,-3%,3,4%,20µM*,-9%,5%
CCOC(=O)C1=C(C(C)=O)C(c2cccnc2)C(C#N)=C(N)O1 (centres undefined),7%,-34*,?,-8%,-13%,15%
c1ccc2c(c1)C(=Nc1ccc(N=C3c4ccccc4-c4ccccc43)cc1)c1ccccc1-2,/,/,/,/,/,-2%[10 µM]
